Assay outcomes: PubChem, Columbia University Molecular Screening Center
The sample as a whole holds a higher share of hits than the screen did.
VCAM1 pot – potentiators of TNFa-induced VCAM1 expression, primary screen, imaging, HUVEC, TNFa stimulus, immunofluorescence; 93,000 tested, 0.19% active; AID 808, 2007; HUVEC TNFa-stimulated VCAM-1 immunofluorescence, high-content imaging; scaled per plate to unstimulated/TNFa-only wells; activation, % at 2 µM;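 active = activation above the screen mean plus 3 SD, with well images confirming the hit on visual review, cut at about 28% in these data, passing the limit was not always enough; inconclusive = activation above that limit but images do not confirm it; inactive = activation not above that limit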;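 note: signal is the number of cytoplasmic VCAM-1 stained grains per positive cell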
VCAM1 pot confirm – potentiators of TNFa-induced VCAM1 expression, confirmation, imaging, HUVEC, triplicate retest. shares compounds with VCAM1 pot. activation, % at 2 µM. HUVEC TNFa-stimulated VCAM-1 immunofluorescence imaging. 230 tested, under 10 active. AID 1034, 2008;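 active = activation above 30% in triplicate retests at 2 µM, then confirmed by visual review of the well images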
Large screens that a line does not name were inactive (follow-up assays come after a bar, where shown).

CCN(CC)CCN=Cc1c(O)n(Cc2ccccc2)c(=O)[nH]c1=O	none
Cc1cc(C)nc(NC2=NCCS2)n1	none
COc1ccc(CN2CC3CC(C2)c2cccc(=O)n2C3)cc1OC (configuration not stated)	none
Cc1ccc(S(=O)(=O)N(C)CCCC(=O)N2CCN(c3ccccn3)CC2)cc1	VCAM1 pot 81 | VCAM1 pot confirm inactive
O=c1[nH]c(=S)n(CCC2=CCCCC2)c(O)c1C=NCCCn1ccnc1	none
Cc1ccc2cccc(OC(=O)N3CCCC3)c2n1	VCAM1 pot inconclusive | VCAM1 pot confirm inactive
COc1ccc(Oc2cc(NC(=O)c3nn(C)cc3[N+](=O)[O-])cc([N+](=O)[O-])c2)cc1	none
C=CCn1c(O)c(C(C)=Nc2ccc(NC(C)=O)cc2)c(=O)[nH]c1=O	none
CSc1ccc(CNC2CN3CCC2CC3)cc1 (configuration not stated)	none
CC(=NCCN1CCCCC1)c1c(O)[nH]c(=O)[nH]c1=O	none
